D2 PAM-1: potentiates the human D2 dopamine receptor allosterically; DiscoveRx D2 beta-arrestin cells, luminescence, 90 min; 100% = 57 uM dopamine signal; potentiation, % (concentration not given with the values); AID 624464; 360,000 tested, 0.23% active; P14416; in the data active = potentiation above about 50%
Target sequence (P14416 whole entry, looked up): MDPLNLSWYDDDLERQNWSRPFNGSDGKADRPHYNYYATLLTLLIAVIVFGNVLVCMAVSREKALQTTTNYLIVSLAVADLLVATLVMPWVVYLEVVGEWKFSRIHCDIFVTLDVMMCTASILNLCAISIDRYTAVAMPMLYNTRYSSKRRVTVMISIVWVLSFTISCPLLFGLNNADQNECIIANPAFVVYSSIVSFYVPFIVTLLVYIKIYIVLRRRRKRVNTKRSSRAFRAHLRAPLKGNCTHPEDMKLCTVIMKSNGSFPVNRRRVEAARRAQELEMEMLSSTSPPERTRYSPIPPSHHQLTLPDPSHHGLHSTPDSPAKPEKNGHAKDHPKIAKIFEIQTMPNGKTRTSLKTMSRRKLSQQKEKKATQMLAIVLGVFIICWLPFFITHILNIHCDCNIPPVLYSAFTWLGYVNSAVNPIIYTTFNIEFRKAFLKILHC
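D2 cells co-treated with compound plus 50 nM dopamine (EC20) for 90 min at 37 deg C to detect potentiation. Beta-arrestin recruitment was read as enzyme-fragment luminescence after 1 h at ambient temperature. Full response was set by 57 uM dopamine.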
D2 antagonist: antagonizes the human D2 dopamine receptor. P14416. HEK293 TREx D2 cells, calcium flux, dopamine EC80. inhibition, % at 10 µM. 340,000 tested, 2% active. AID 485344; in the data active = inhibition above about 30%; inactive = below that, where a call was filed; also: 0% is about no effect
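Antagonism is scored as inhibition of an EC80 dopamine-evoked calcium signal in a force-coupled, tetracycline-inducible HEK293 T-REx D2 line, with compound present 180 s before agonist.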
D2 ag-1: human D2 receptor agonism in beta-arrestin assay. activation, % (test concentration not listed). P14416. 360,000 tested, 0.084% active. DiscoveRx PathHunter D2 beta-arrestin, luminescence, 90 min; 100% = 57 uM dopamine signal; in the data active = activation above about 40%
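Agonist mode: compounds alone added to overnight-plated D2 PathHunter cells for 90 min at 37 C, with 57 uM final dopamine (EC100) defining full response. Beta-arrestin recruitment detected by chemiluminescent reagent, read after 1 h at ambient temperature.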
D2 ag-2: D2 dopamine receptor (human) agonism. P14416. HEK293 T-REx D2 cells, calcium flux agonist mode. activation, % at 2 µM. 340,000 tested, 0.53% active. AID 485358;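 active = activation over 3 SD above normal in the single-dose calcium agonist read, cut at about 30% in these data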; also: 0% is about no effect
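Agonism is scored from calcium flux in a force-coupled, inducible HEK293 cell line expressing D2, read kinetically for 180 s after compound addition against dopamine controls.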
B2AR arrestin: beta2AR (human) beta-arrestin recruitment activity | P07550 | beta-arrestin recruitment to beta2AR, cell-based reporter | Potency, µM (doses to about 46.1 µM), for inactives: top-dose activation, hits mostly activators | 330,000 tested, 0.02% active; active = well fitted activation curve with a large enough effect;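 also: potency is read from the fitted curve at half-maximal effect; 0% = DMSO controls and full agonism = EC100 isoproterenol or metaproterenol; nearly all actives have a fitted effect of over 65% in size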
D2 PAM-2: positively modulates the human D2 dopamine receptor allosterically; P14416; HEK293 T-REx D2, calcium flux, EC20 dopamine potentiation; potentiation, % at 10 µM; 340,000 tested, 0.34% active; AID 485347;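 active = potentiation over 3 SD above the plate norm, cut at about 30% in these data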; also: 0% is about no effect
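Cells plated with tetracycline inducer and held overnight at 30 C; calcium dye loaded 30–90 min at room temperature; baseline taken, compound added and read 180 s; EC20 dopamine then added and read 180 s.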
The depositor's hits bear a star; ? = inconclusive; nt = no result shown. An excerpt weighted towards active compounds, which were near 2.4% of everything screened.

SMILES | D2 PAM-1 | D2 antagonist | D2 ag-1 | D2 ag-2 | B2AR arrestin | D2 PAM-2
CCOCCCNC(=S)N1CCN(Cc2ccco2)CC1 | -2 | 12 | 2 | 3 | 0% | 3
COC(=O)c1ccc(C(=O)OC)c(NC(=O)CSCc2ccccc2Br)c1 | 0 | 45* | -1 | 0 | 0% | -1
O=C(CN1CCN(CC(=O)Nc2ccc(-c3ccccc3)cc2)CC1)Nc1ccc(F)cc1 | -3 | -7 | 3 | -1 | 0% | 22
Cc1ccc(NC(=O)Cn2c(O)c(N=NC(=O)c3cc4ccccc4cc3O)c3ccccc32)cc1 | -11 | -5 | -7 | 2 | 0% | -8
O=C(OCC(=O)N1CCCC1)c1cc2c(cc1[N+](=O)[O-])OCCO2 | -10 | 14 | -2 | 1 | 3% | 7
Cc1nc(Nc2ccc(S(N)(=O)=O)cc2)oc1C | 10 | 1 | -3 | 1 | 0% | 49*
COc1cc(-c2onc3ccc(Br)cc23)cc(OC)c1OC | 59* | -8 | ? | 0 | -1% | -1
Cn1c2c(c(=O)n(C)c1=O)C1(C(=O)Nc3ccccc31)C(C#N)=C(N)O2 (stereo not drawn) | 54* | nt | 10 | nt | 0% | nt
CN(C)CCCN1C(=O)c2cccc3c([N+](=O)[O-])ccc(c23)C1=O | 63* | 1 | ? | 1 | -1% | -4
CCN(CC)CCN1C(=O)C(=O)/C(=C(/O)c2ccc(Cl)cc2)C1c1ccncc1 (stereo not drawn) | -6 | 40* | 2 | 0 | 0% | 2
CCOC(=O)[C@@H]1[C@H]2COc3ccccc3[C@@H]2N2C(=O)N(c3cccc(C)c3)C(=O)[C@]12C | -34 | -11 | -2 | 0 | -1% | -3
CC(O)CNCCNCc1c(OCc2ccccc2)ccc2ccccc12 (stereo not drawn) | -28 | -7 | -2 | -1 | 0% | 32*
CCCN[C@H]1CCc2nc(N)sc2C1 | 80* | nt | 74* | nt | nt | nt
CCOC(=O)c1sc(=NC(=O)c2ccc(OC)c(OC)c2)n(C)c1C | -10 | 2 | -2 | -1 | 0% | 7
CN(C)CCOCCOc1ccc(Cl)cc1C(C)(C)C | -10 | 64* | -5 | 0 | -1% | -17
C[C@@]12CCC3[C@@](CCC4[C@@]3(C)CCC[C@@]4(C)C(=O)NCc3ccccc3)(CC1=O)C2 (stereo partly drawn) | -10 | 8 | 0 | -1 | 0% | 1
COCCN1C(=O)/C(=C/c2cc3c(cc2Br)OCO3)NC1=S | -10 | 19 | 4 | -1 | -1% | -6
CCCN1CCc2c(sc(NC(=O)c3ccc(S(=O)(=O)N(C)c4ccccc4)cc3)c2C(=O)NC)C1 | 0 | -6 | -6 | 18 | -1% | -1
CC(C)Cc1nnc(NS(=O)(=O)Cc2ccccc2)s1 | 0 | 32* | 0 | 0 | -2% | 6
COc1ccc(C2=Nc3ccc(Br)cc3C(c3ccccc3)N2CC(=O)NN)cc1 (stereo not drawn) | -32 | nt | -2 | nt | 0% | -26
Clc1cccc(Cl)c1Cn1nnc(N2CCCC2)n1 | -9 | 6 | -3 | -1 | 0% | 1
O=c1cnnc(NCc2ccccc2)[nH]1 | -15 | 22 | -2 | 0 | 0% | 36*
CCOc1ncccc1C(=O)Nc1cccc(-n2cnnn2)c1C | -4 | nt | -3 | nt | 0% | nt
COc1ccc(N2CCN(CC(O)COc3ccc(F)cc3)CC2)cc1 (stereo not drawn) | -13 | -13 | 0 | 0 | 0% | 0
COc1ccc(OC)c(NC(=O)c2cc(-c3ccc(C)cc3O)n[nH]2)c1 | 13 | 32* | -4 | -1 | 0% | -1
CCN(CC)CCCOC(=O)C(c1ccccc1)c1ccccc1 | -82 | 50* | -5 | -2 | 0% | -21
O=C(CN(C(=O)c1csnn1)c1cccc(F)c1)NCc1ccc2c(c1)OCO2 | -4 | 42* | -1 | 0 | -1% | -18
COc1ccc(-c2[nH]nc3oc(=O)cc(C)c23)cc1 | -7 | 33* | -2 | 0 | nt | 28
COc1ccc(NC(=O)CSc2nc3c(c(=O)n2-c2ccc(F)cc2)SCC3)cc1 | -7 | 3 | -3 | -2 | 0% | -8

Assay outcomes as filed in PubChem BioAssay.
